High-throughput results as filed in PubChem.
An excerpt weighted towards active compounds, which were near 4% of everything screened.
FGF22 binding-1 – binders of recombinant human FGF22 by thermal shift; Q9HCT0; SYPRO orange fluorescence; percent of sucrose octasulfate shift, DMSO zero; activity (Tm shift, normalised), % at 9.99 µM; 340,000 tested, 1.5% active; AID 651658;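 active means mean Tm shift, scaled 0 neutral to 100 positive control, at about 1.3% or above, every replicate too, limit read from the data; inconclusive means no clear call, values can overlap the other calls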
Target sequence (Q9HCT0 whole entry, looked up): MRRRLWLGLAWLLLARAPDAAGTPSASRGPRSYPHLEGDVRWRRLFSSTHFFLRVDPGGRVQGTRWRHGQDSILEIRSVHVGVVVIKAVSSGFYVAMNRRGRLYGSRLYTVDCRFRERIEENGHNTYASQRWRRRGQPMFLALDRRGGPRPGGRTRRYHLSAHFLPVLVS
AF4-AF9 inh – blocks AF4 peptide binding to human AF9; AlphaScreen, biotin-AF4 peptide binding to FLAG-AF9; inhibition, % at 10 µM; 350,000 tested, 0.47% active; AID 651704;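 active means every replicate reaching a set inhibition limit, whatever the replicate mean, cut at about 25% in these data; inconclusive means mean inhibition reaches that limit but some replicates miss it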;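 further: 0% = plate neutral control median and 100% = total signal loss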
ERAP1 inh – blocks human ERAP1 aminopeptidase activity. inhibition, % at 10.7 µM. AID 652197. recombinant ERAP1, Leu-AMC fluorescence, 60 min. Q9NZ08. 340,000 tested, 0.15% active;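 active means mean replicate inhibition of at least 30%, or all replicates individually reaching that 30% level; inactive means mean below 30% and not every replicate reaching it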;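 further: 0% = neutral control wells and 100% = L-leucinethiol positive control wells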
DENV2 CPE rescue – inhibitors of DENV2 cytopathic effect. DENV2-infected cells, cytopathic effect rescue, plate reader. AID 651640. CPE inhibition, % at 9.99 µM. 350,000 tested, 1.7% active; in the data active means CPE inhibition above about 20%, passing the limit was not always enough; inconclusive means no clear call, values can overlap the other calls; tested in BHK-21 cells;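 further: 0% = median of neutral control wells and 100% = median of positive control wells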
RAD52 anneal inh – RAD52 (human) annealing inhibition. inhibition, % at 18.7 µM. recombinant RAD52 DNA annealing, FRET fluorescence. 360,000 tested, 0.46% active. P43351;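 active means every replicate showing at least 50% inhibition; inconclusive means mean inhibition at least 50% but not in every replicate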
Target sequence (P43351 whole entry, looked up): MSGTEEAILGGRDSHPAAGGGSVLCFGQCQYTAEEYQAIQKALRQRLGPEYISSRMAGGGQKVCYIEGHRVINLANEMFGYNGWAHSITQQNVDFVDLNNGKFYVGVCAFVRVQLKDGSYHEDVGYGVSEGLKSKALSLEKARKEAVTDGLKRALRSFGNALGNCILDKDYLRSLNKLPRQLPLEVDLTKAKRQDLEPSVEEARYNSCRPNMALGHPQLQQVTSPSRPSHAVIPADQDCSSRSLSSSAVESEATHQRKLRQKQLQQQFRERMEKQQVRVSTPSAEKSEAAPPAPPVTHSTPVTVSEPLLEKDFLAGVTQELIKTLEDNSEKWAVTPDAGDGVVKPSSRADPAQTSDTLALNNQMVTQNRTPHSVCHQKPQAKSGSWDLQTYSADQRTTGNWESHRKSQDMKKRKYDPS
FGF22 binding-2 – FGF22 (human) binding in thermal shift; shares compounds with FGF22 binding-1; recombinant FGF22 thermal shift, SYPRO orange fluorescence; thermal shift activity, °C (ΔTm) at 38 µM; 1,000 tested, 2% active; AID 720646;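 active means fitted rise in melting shift crosses a set limit at or below the top valid dose tested; inconclusive means flat fit at mid-level activity, or a poor quality fit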
FGF22 TSA – binds human FGF22 shifting its melting temperature. shares compounds with FGF22 binding-1. Thermal shift assay, SYPRO orange, melting temperature shift. Tm shift (activity), % at 38 µM. 50 tested, under 10 active;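 active means compounds whose fitted dose curve of melting temperature shift rises past a set threshold within the tested doses; inconclusive means flat curve at moderate activity, or poor curve fit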
SYPRO no-protein – counter-screen for FGF22 binders: compound-only thermal shift, no protein; shares compounds with FGF22 binding-1; compound-only SYPRO orange thermal shift counter-screen; AC50, µM (titrated, usually from 38 µM); 1,000 tested, 2% active; AID 743019;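 active means rising signal whose fitted curve reaches the 0.54 level within the top valid dose, showing a melting point, actives reach about 13 µM in these data; inactive means the rest, including activity in the opposite direction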; further: value is where the raw curve crosses a fixed level and not half-maximal
The depositor's hits bear a star; i = inactive; ? = inconclusive; . = no result shown; ! = not active in a repeat; [ ] = dose if it differs, or a comment.

SMILES	FGF22 binding-1	AF4-AF9 inh	ERAP1 inh	DENV2 CPE rescue	RAD52 anneal inh	FGF22 binding-2	SYPRO no-protein	others
C[C@H](CO)N1C[C@H](C)[C@H](CN(C)C(=O)c2cc(-c3ccccc3)on2)OCc2cnnn2CCCC1=O	30*!	1	-6	?	-7	0.091	i
CCOC(=O)C1CCN(C(=O)Cc2cccs2)CC1	.	.	3	.	-14	.	.
O=C(NCC[C@@H]1CC[C@@H](NS(=O)(=O)Cc2ccccc2)[C@H](CO)O1)C1CCC1	0	0	2	-1	-9	.	.
Cc1cc(C(=O)N/N=C/c2c[nH]c3ccccc23)cs1	2.7*	-1	-4	10	-8	.	i	FGF22 TSA=0
CCN(CC)NC(=O)Nc1ccccc1	0	1	5	.	-11	.	.
CCn1c2ccccc2c2cc(/C=N/NC(=O)c3ccncc3)ccc21	1.5*	5	-4	0	-5	0.13	i
COc1ccc(-c2nc(-c3ccc(O)cc3O)cs2)cc1OC	2.5*	10	-3	-4	-10	0.11	i	FGF22 TSA=0
COc1ccccc1S(=O)(=O)N(C)C[C@@H]1Oc2cc(C#CCC(C)C)ccc2S(=O)(=O)N([C@@H](C)CO)C[C@H]1C	21*	2	3	-2	-7	-1.1[42 µM]	i
COCC#Cc1ccc2c(c1)O[C@H](CN(C)S(C)(=O)=O)[C@@H](C)CN([C@@H](C)CO)S2(=O)=O	-1	-2	0	-5	-3	.	.
O=C(CSc1ccccc1)Nc1nccs1	0	-2	8	-2	-8	.	.
Nc1nc(-c2ccc3c(c2)OCCO3)c(CC(=O)O)s1	0	-1	-4	1	-9	.	.
Cc1ccc(-c2cnc3c(c2)C(=O)N([C@@H](C)CO)C[C@H](C)[C@@H](CN(C)C(=O)c2cccnc2)O3)cc1	0	0	3	-2	-20	.	.
CN1CCN(C(=O)C[C@@H]2CC[C@H]3[C@H](COc4ccc(NC(=O)c5cscn5)cc4C(=O)N3C)O2)CC1	0	-2	1	-4	3	.	.
O=S(=O)(Nc1cc(Cl)ccc1-n1cncn1)c1ccc(F)cc1	1.5*	-6	0	1	-9	-0.013	i
CN1[C@@H]2Cn3c(ccc(-c4ccccc4)c3=O)[C@H]1[C@@H](C(=O)NCC1CCCCC1)[C@@H]2CO	0	-46	1	4	3	.	.
O=[N+]([O-])c1ccc2nc(-c3ccc(Cl)cc3)[nH]c2c1	1.8*	7	-4	12	-7	0.059	i
CN1c2ccc(Br)cc2[C@@H]2[C@@H](CCN2C(=O)Nc2ccccc2F)[C@@H]1CO	0	0	1	-10	-8	.	.
O=C(C[C@H]1C=C[C@H](NC(=O)Nc2ccc(F)cc2)[C@@H](CO)O1)NCc1cccc(F)c1	0	-3	1	17	-1	.	.
COc1ccccc1-c1ccc2n(c1=O)C[C@H]1[C@H](CO)[C@@H](C(=O)NC3CCC3)N(C(=O)NC(C)C)[C@@H]21	0	-3	2	-2	-5	.	.
Cc1ccc(S(=O)(=O)N2C[C@]3(O)C[C@@H]4C(=O)N(c5ccccc5)C(=O)[C@@H]4C[C@]3(OC(=O)NCC3CCCCC3)C2)cc1	3.2*	-2	-1	4	-5	0.05	i
O=C(C[C@H]1CC[C@H]2[C@@H](COC[C@H](O)CN2CC2CCOCC2)O1)NCC1CCCCC1	2.4*	0	-2	14	-7	-0.021[42 µM]	i
C[C@H](CO)N1C[C@H](C)[C@H](CN(C)C(=O)Nc2ccc3c(c2)OCO3)Oc2cc(C3=CCCC3)ccc2S1(=O)=O	1.8*	2	-4	12	-20	-0.49	i
C[C@H]1CN([C@@H](C)CO)C(=O)c2cc(NS(=O)(=O)c3ccccc3)ccc2O[C@@H]1CN(C)Cc1ccc(C(=O)O)cc1	1.3*	-1	0	-6	9	0.095	i
O=C(NCC1CC1)[C@H]1[C@H](CO)[C@H]2Cn3c(ccc(-c4cccnc4)c3=O)[C@@H]1N2Cc1nccs1	0	-2	2	0	2	.	.
Cc1nc(NC(=O)C2CC2)sc1C(=O)Nc1ccccc1Cl	1.9*	-9	0	0	-14	0.081	i
SMILES	FGF22 binding-1	AF4-AF9 inh	ERAP1 inh	DENV2 CPE rescue	RAD52 anneal inh	FGF22 binding-2	SYPRO no-protein	others
Cc1ccc(-c2ccc([C@H]3[C@@H](CO)N4C(=O)CN(C(=O)c5ccc(F)cc5)C[C@@H]34)cc2)cc1	1.8*	1	1	16	8	0.12	i
CSc1ccc(C(=O)NCC2CCN(C(=O)C(=O)c3cc4ccccc4o3)CC2)cc1	1.5*	0	3	5	-14	-0.037	i
C[C@H](CO)N1C[C@H](C)[C@H](CN(C)S(=O)(=O)c2ccc(F)cc2)OCc2cnnn2CCCC1=O	1.5*!	-1	0	-6	-7	-0.09[42 µM]	i
CN1C(=O)c2cc(NC(=O)c3ccc(F)cc3)ccc2OC[C@@H]2O[C@H](CC(=O)O)CC[C@H]21	0	-3	0	8	2	.	.
CNC[C@H]1Oc2ccc(NC(=O)C3CCCCC3)cc2C(=O)N([C@@H](C)CO)C[C@H]1C	1.2*	-6	3	-5	9	0.17[42 µM]	i
Cc1ccc(S(=O)(=O)N2C[C@@H]3O[C@@H](CNS(=O)(=O)c4ccccc4C)CC[C@@H]32)cc1	.	-2	2	1	-2	.	.
COC(=O)C[C@@H]1CC[C@H]2[C@@H](COc3ccc(NC(=O)NC(C)C)cc3C(=O)N2C)O1	1.3*	-1	0	0	-2	0.025	i
O=C(CCc1c[nH]c2ccccc12)Nc1ccc(Oc2cccnc2)cc1	1.5*	.	-5	1	-93	-0.17	i
C[C@H]1CCCCO[C@H](CN(C)Cc2ccncc2)[C@@H](C)CN([C@@H](C)CO)C(=O)c2cc(NC(=O)c3ccncc3)ccc2O1	1.2*	-2	1	2	1	0.044	i
CC=Cc1ccc2n(c1=O)C[C@H]1[C@H](CO)[C@@H](C(=O)NC3CCCC3)N(CC3CCCCC3)[C@@H]21 (mixture of isomers)	0	-14	0	-16	1	.	.
CC(C)C[C@H](NC(=O)OC(C)(C)C)C(=O)NCC1CCC(C(=O)N[C@@H](Cc2ccccc2)C(=O)O)CC1 (some centres undefined)	0	0	-3	-2	-2	.	.
O=C(N/N=C/c1c[nH]c2ccccc12)c1cccs1	2.2*	11	3	46*	-22	.	i	FGF22 TSA=0
